PubChem BioAssay (NCI)
This is part of a sample that, as a whole, favours compounds with a hit. Of some 83,000 tested, about 20% had one in any assay.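 Results are percent growth after 48 hours of single-concentration exposure. 100 means growth as in untreated cells, lower positive values show inhibition; negative values down to -100 show cell death.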 Values without a mark were called inactive. Activity calls are given as the source filed them.

Test system: IGROV1 ovarian
Test: NCI-60 one-dose screen, 48 h (100 = growth as untreated, 0 = no growth, -100 = all killed)
Conditions: 10 µM unless noted
Procedure: Growth inhibition of the IGROV1 human tumor cell line is measured as a screen for anti-cancer activity. Cells are grown in 96 well plates and exposed to the test compound for 48 hours. Compounds are tested at a single concentration, which is 10^-5 M for most compounds. The reported endpoint is percent growth (GI% or GIPRCNT), where numbers from 0 - 100% represent growth inhibition, and numbers from -100% - 0 represent cell death. For example, a value of 40 represents 60% growth inhibition. A value of 0 means no net growth occurred over the course of the experiment. A value of -40 indicates 40% of cells at the beginning of the experiment died by the end of the experiment. A value of -100 means all cells are dead at the end of the experiment.
NCI-60 Human Tumor Cell Lines Screen was performed using the standard one-dose NCI protocol, which is described in more detail at https://dtp.cancer.gov/discovery_development/nci-60/default.htm.
Compounds with GIPRCNT values below 10 were considered active. Activity score was based on GIPRCNT using the following formula: […]
Score is 0 for GIPRCNT values of 100 or above, 50 for GIPRCNT values of 0, and 100 for GIPRCNT values of -100.

Compound	growth
CC(=O)Oc1ccc(C)cc1C	114%
O=[N+]([O-])c1cccc(-c2nc3cc4nc5ccccc5[nH]c4cc3n2)c1	99.1%
Cc1ccc2c(Cn3cc(CSc4nc5ccccc5o4)nn3)cc(=O)oc2c1	107%
CC(=O)Oc1ccc(/C(=C(\C)c2ccc(Cl)cc2)c2ccc(OCCN3CCCCC3)cc2)cc1	61.8%
O=S(=O)(Nc1cc(Cl)ccc1Cl)c1ccc(-c2cnc(C3CC3)o2)cc1	39.3%
Nc1nc(N)c(-c2ccc(Cl)c(Cl)c2)c(CBr)n1	47.5%
CN1CCN(C(=O)c2ccc(NC(=O)c3cc4c(nn3)NCCN4Cc3cc(Cl)ccc3Cl)cc2)CC1	81.3%
CCCC/C=C/[C@@H]1C[C@H]1CCO	100%
CCSc1nc2scc(C)c2c(=O)[nH]1	102%
Cc1cc(N2CCN(CCNc3ccnc4cc(Cl)ccc34)CC2)nc(N2CCOCC2)n1	66%
N#Cc1c(-c2ccc(Cl)cc2)nc(NN2C(=O)c3ccccc3C2=O)nc1N1CCOCC1	109%
COc1cc(-c2csc(NC(=O)c3ccc(N4CCOCC4)c(C(F)(F)F)c3)n2)cc(OC)c1OC	29.5%
NC(Cc1ccc(O)c([N+](=O)[O-])c1)C(=O)O (stereo not given)	85%
O=C(OC(CO)C(=O)NC12CC3CC(CC(C3)C1)C2)c1ccc(Cl)cc1 (stereo not given)	109%
Nc1n[nH]c2cccc(C#Cc3cccc(NC(=O)c4cc(F)cc(C(F)(F)F)c4)c3)c12	25.5%
COc1ccc(C(O)c2cc3c(N)c(C(=O)Nc4cccc(Br)c4)sc3nc2C)cc1 (stereo not given)	11.4%
CC(O)(c1ccccc1)C(c1ccccc1)C1CCCCN1 (stereo not given)	80.5%
CCOC(=O)[C@@H]1CSC(CC)=C(C(=O)O)N1	109%
CCOC(=O)C#Cc1c(C(=O)OCC)nnn1Cc1ccc([N+](=O)[O-])cc1	89.6%
CCn1cc(C(=O)NNC(=S)Nc2ccc(C)cc2)c(=O)c2ccc(C)nc21	95.7%

Compound	growth
Cc1ccc2c(n1)C(=O)C(Br)=C(CC(C)C)C2=O	81.5%
CCN1C(=S)N(c2ccccc2)C2C1NN=c1s/c(=C3\C(=O)N(C(C)C)c4ccccc43)c(=O)n12 (stereo not given)	71%
Cn1c(=O)c2nc(/C=C/c3ccccc3)c(=O)[nH]c2n(C)c1=S	107%
CCOC(=O)c1c(C(=O)c2cn(C)c3ccc(Br)cc23)c(-c2cn(C)c3ccc(Br)cc23)n(NC(=O)OC(C)(C)C)c1C	70.7% [100 µM]
O=C(Nn1c2c(sc1=NC1CC1)C(=O)c1ccccc1C2=O)c1cc2ccc1CCc1ccc(cc1)CC2	34.6%
Cn1ccnc1C(=O)/C=C/c1ccc(CC(=O)Nc2cc(C(F)(F)F)cc(C(F)(F)F)c2)cc1	71.4%
C=CCn1c(C)nc2ccc(Nc3nc(Nc4ccc5nc(C)n(CC=C)c5c4)c4ccccc4n3)cc21	-47.5% (active)
N#CC(C#N)N=Nc1ccc(Br)cc1	49.1%
COc1ccc(C2CC(c3ccc(Nc4nc(Nc5ccccc5)nc(Nc5ccccc5)n4)cc3)=NN2C(C)=O)cc1 (stereo not given)	118%
Cc1cc(N2CCCCC2)cc(C)c1-c1csc(NC(=O)c2ccncc2)n1	64.4%
Cc1ccccc1/C=C/C(=O)c1cccc(OCCCCOc2cccc(C(=O)/C=C/c3ccccc3C)c2)c1	96.6%
Cc1c2cnccc2c(C)c2c1c1cc(C#N)ccc1n2C	-11.4% (active)
O=C(CN1CCOCC1)Nc1nc(-c2cc3ccccc3oc2=O)cs1	87.9%
COc1ccc(C2=Nc3c(N)nc(N)nc3NC(c3cccc(Nc4ccnc5cc(C(F)(F)F)ccc45)c3)C2)cc1 (stereo not given)	72.1%
COc1c(B(O)O)cccc1-c1cc(C)c2c(ccc3[nH]ncc32)n1	59.1%
COc1cc2c(cc1OCCCN1CCN(CCCOc3cc4c(cc3OC)C(=O)N3CC(F)(F)C[C@H]3C=N4)CC1)N=C[C@@H]1CC(F)(F)CN1C2=O	60.9%
CN(C)CCNC(=O)c1ccc(-c2nc3ccc4[nH]ncc4c3c3c2C2CCC3C2)cc1 (stereo not given)	16.4%
Clc1ccc(/C=N\N=C\c2ccc(Cl)c(Cl)c2)cc1Cl	79.5%
Cn1c(I)c(C#CCO[Si](C)(C)C(C)(C)C)c(=O)[nH]c1=O	81.4%
CC(=O)N1N=C(c2ccc(C(F)(F)F)c(F)c2)CC1c1[nH]c(C)c(C(=O)NCC(F)(F)F)c1C (stereo not given)	69.5%
